Reference: PubChem BioAssay (NCATS)
Inconclusive results are not listed. The source made the active and inactive calls. The call rests on the fitted dose curve; in most records, active means well fitted curve in the direction sought with a large enough effect; inconclusive means small, poorly fitted or top-dose-only effect, or another doubt; inactive means no such curve, though single readings can be large; an effect the other way counts as inactive or inconclusive.

Experiments:
[1] = HEK-293 Cancer Cell Toxicity qHTS against the NCATS CANVASS Library (AID 1347355); further: nearly all actives have a fitted effect of over 65% in size; further: potency means the concentration at half of the fitted maximal effect; on outcome: series mostly up to about 46 µM
Summary of the method: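 1000 cells/well, 4 h pre-incubation 37 °C/5% CO2; 11-pnt titration; 72 h; CellTiter-Glo 15 min RT, luminescence.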

[2] = HPAF-II 24hr Apoptosis Induction qHTS against the NCATS CANVASS Library (AID 1347356); further: 0% is about no effect
Summary of the method: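 500 HPAF-II cells/well; compounds in 11-pnt qHTS; 24 h, 37 C/5% CO2; Caspase-Glo 3/7 added, 15 min RT dark; luminescence read. Doxorubicin control.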

[3] = HEK293 18hr Apoptosis Induction qHTS against the NCATS CANVASS Library (AID 1347357); further: 0% is about no effect
Summary of the method: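 HEK293 cells (500 per well, DMEM with 10% FBS) were treated with natural products, incubated 18 hours at 37 degrees C, then caspase-3/7 activity was read by Caspase-Glo luminescence after 15 min at room temperature.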

[4] = HEK293 12hr Apoptosis Induction qHTS against the NCATS CANVASS Library (AID 1347361); further: 0% is about no effect
Summary of the method: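 Read-out: Caspase-Glo 3/7 luminescence (DEVD substrate), 15 min RT. Preceded by 12 h compound exposure of HEK293, 500 cells/well, 11-pt qHTS titration; doxorubicin titration as control.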

[5] = KB-3-1 Cancer Cell Toxicity qHTS against the NCATS CANVASS Library (AID 1347366); further: nearly all actives have a fitted effect of over 75% in size; further: potency means the concentration at half of the fitted maximal effect; on activity change, negative = cytotoxicity: series mostly up to about 46 µM; on the % scale 0 is the no-effect control and ±100 the full control effect
Summary of the method: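 KB-3-1 cells (500 cells/well) in DMEM + 10% FBS were treated with compounds for 72 hr at 37C, 5% CO2. Viability was read as CellTiter-Glo luminescence after 10 minutes at room temperature.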

[6] = qHTS for ATAD5 Agonist screened against the NCATS CANVASS Library (AID 1347367);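 further: luciferase reporter driven by ATAD5 which rises upon DNA damage; 0% is about no effect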
Summary of the method: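 HEK293T cells stably carrying an ATAD5-controlled luciferase reporter (2000 cells/well) attached for 5 hr, then received compounds in an 11-point series for 16hr at 37C. Luminescence was read after a 30 min room-temperature reagent step.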

[7] = G06 Cancer Cell Toxicity qHTS against the NCATS CANVASS Library (AID 1347368); further: nearly all actives have a fitted effect of over 60% in size; further: potency means the concentration at half of the fitted maximal effect; on activity change, negative = cytotoxic: series mostly up to about 46 µM; on the % scale 0 is the no-effect control and ±100 the full control effect
Summary of the method: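 ATP luminescence (CellTiterGlo) readout of cytotoxicity. Canine G06 glioma cells, 500/well, 72 hr incubation at 37C with compounds; bortezomib titration served as control.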

[8] = MCF7 Cancer Cell Toxicity qHTS against the NCATS CANVASS Library (AID 1347369); on activity change, negative = cytotoxicity: series mostly up to about 46 µM; on the % scale 0 is the no-effect control and ±100 the full control effect
Summary of the method: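 MCF7, 500 cells/well; cpds 11-pt qHTS; 72 hr, 37C/5% CO2; CellTiterGlo ATP luminescence.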

[9] = qHTS for ATAD5 Antagonist screened against the NCATS CANVASS Library (AID 1347370); further: nearly all actives have a fitted effect of over 65% in size; further: potency means the concentration at half of the fitted maximal effect;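 on activity change, negative = inhibition: HEK293T cells carrying an ATAD5 luciferase reporter co-treated with 10 µM 5-fluorouridine; series mostly up to about 46 µM; on the % scale 0 is the no-effect control and ±100 the full control effect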
Summary of the method: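 HEK293T-ATAD5 luc reporter, 2000 cells/well; 5hr attach; cpd + 10 uM 5-FUrd; 16hr 37C, 5% CO2. Readouts: CellTiter-Fluor fluorescence (1hr), then Amplite luciferase luminescence (30min RT).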

[10] = target: Nuclear receptor subfamily 1 group I member 3 (Homo sapiens) (UniProt Q14994); assay: qHTS for Constitutive Androstane Receptor (CAR) Agonist screened against the NCATS CANVASS Library (AID 1347373);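 further: every well also contained 1.5 µM PK11195 alongside the test compound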; further: potency means the concentration at half of the fitted maximal effect; on activation: 0% is about no effect
Summary of the method: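 Luciferase read-out (ONE-Glo, 30 min RT) of CYP2B6-2.2kb promoter activity in double-stable HepG2-hCAR cells after 24hr compound exposure with 1.5uM PK11195 present; viability measured first by CellTiter-Fluor.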

[11] = 10-beta competent E. coli microbial cell viability qHTS against the NCATS CANVASS Library (AID 1347376); further: series mostly up to about 46 µM; 0% is about no effect
Summary of the method: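 Luminescence from BacTiter-Glo ATP detection served as the viability read-out; bacteria (0.2 OD) had been incubated overnight at 37C with pin-transferred compounds at 11 concentrations.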

[12] = qHTS for H2AX Agonists against the NCATS CANVASS Library (AID 1347378); further: 0% is about no effect
Summary of the method: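 CHO-K1 cells were plated overnight at 37C, then exposed to compounds (concentration series, 0.76% DMSO final) for 3 hr at 37C. Lysates received Eu-cryptate anti-pH2AX (S139) and d2 anti-H2AX antibodies; after 24 hr at room temperature, TR-FRET 665/620 nm ratio was read.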

[13] = Inflammasome Signaling qHTS Counterscreen: IL-1-beta AlphaLISA counterscreen against the NCATS CANVASS Library (AID 1347381);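 further: cell-free check with purified IL-1β in medium and no THP-1 cells; series mostly up to about 57 µM; 0% is about no effect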
Summary of the method: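 Here, no cellular stimulation occurs; compounds in an 11-point series meet 4 pg purified IL-1-beta directly. Bead-based AlphaLISA detection follows (1 h acceptor/antibody, then 30 min donor, dark, room temperature), with excitation at 680 nm.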

[14] = qHTS assay for small molecule disruptors of mitochondrial membrane potential screened against the NCATS CANVASS Library (AID 1347389); further: nearly all actives have a fitted effect of over 60% in size; further: potency means the concentration at half of the fitted maximal effect
Summary of the method: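 Red/green fluorescence ratio read-out: J-aggregates ex 540/em 590 nm, monomers ex 490/em 535 nm. HepG2, 1 hr compound treatment, then 30 min Mito-MPS dye at 37C. 11-pt qHTS concentration series.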

[15] = Secretion counterscreen for inhibitors of the SERCaMP assay screened against the NCATS CANVASS Library (AID 1347390);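 further: light from luciferase secreted into medium read as a measure of general secretion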; further: potency means the concentration at half of the fitted maximal effect
Summary of the method: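 SH-SY5Y cells expressing constitutively secreted GLuc, 1000 cells/well, attached 4 h at 37C, then exposed to compounds (0.001 - 77 uM, 11-pnt series) for 20 h. Coelenterazine added; luminescence read to flag secretory-pathway interferers.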

[16] = Viability qHTS for inhibitors of the SERCaMP assay screened against the NCATS CANVASS Library (AID 1347400); further: nearly all actives have a fitted effect of over 70% in size; further: potency means the concentration at half of the fitted maximal effect
Summary of the method: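 CellTiter-Glo luminescence readout after 48 h compound exposure (11-pnt qHTS series) of SH-SY5Y-GLuc SERCaMP MJH297 cells seeded at 1000 cells/well; bortezomib positive control.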

[17] = Redox Reaction Profiling qHTS: Assay Interference Panel against the NCATS CANVASS Library (AID 1347401);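 further: 100% = activation by 2 µM chloranil control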
Summary of the method: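 Quantitative HTS over an 11-point series was run in HEPES pH 7.3 with 50 mM NaCl, 200 uM DTT and 5 uM resazurin. Initial and 15-min resorufin fluorescence readings were taken.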

[18] = HPAF-II 18hr Apoptosis Induction qHTS against the NCATS CANVASS Library (AID 1347360); further: 0% is about no effect
Summary of the method: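 HPAF-II cells (500/well, DMEM + 10% FBS) were exposed to compounds for 18 hours at 37 degrees C. Caspase-3/7 activity was then read by Caspase-Glo 3/7 luminescence after 15 min at room temperature.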

[19] = HPAF-II 12hr Apoptosis Induction qHTS against the NCATS CANVASS Library (AID 1347358); further: 0% is about no effect
Summary of the method: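 Caspase-Glo 3/7 luminescence (DEVD substrate) reports caspase activity in HPAF-II cells after 12 h compound treatment at 37 degrees C. Compounds were tested in an 11-point series. Doxorubicin served as control.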

[20] = qHTS for Activators of p53 Stress Response Pathway screened against the NCATS CANVASS Library (AID 1347388); further: 0% is about no effect
Summary of the method: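 p53RE-bla HCT-116 cells (4000/well) were plated 5 h at 37C, exposed to compounds for 16 h at 37C over an 11-point concentration series, then loaded with CCF4 for 2 h at room temperature; 460/530 nm emission ratio read.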

Nuclear receptor subfamily 1 group I member 3 (Homo sapiens), sequence (Q14994 whole entry, looked up): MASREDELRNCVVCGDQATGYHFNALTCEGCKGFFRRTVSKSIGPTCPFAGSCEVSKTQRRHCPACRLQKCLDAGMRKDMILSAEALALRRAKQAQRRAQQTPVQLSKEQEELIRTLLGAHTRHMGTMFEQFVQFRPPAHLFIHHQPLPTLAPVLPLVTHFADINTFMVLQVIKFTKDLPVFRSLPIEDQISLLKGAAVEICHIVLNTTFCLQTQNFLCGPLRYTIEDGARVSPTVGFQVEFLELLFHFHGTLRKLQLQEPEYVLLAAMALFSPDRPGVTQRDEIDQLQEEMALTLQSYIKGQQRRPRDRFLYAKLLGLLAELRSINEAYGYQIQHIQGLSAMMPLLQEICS

CO/C=C/C(=O)c1cc2cnc3c(N)cc(=NC(=O)C(C)C)c([nH]1)c23
active: Potency [1] 166 nM | Potency [5] 0.59 µM | Potency [7] 132 nM | Potency [9] 741 nM | Potency [14] 3.31 µM | Potency [15] 1.72 µM | Potency [16] 381 nM
inactive: outcome [2] | Potency [3] | outcome [4] | Potency [6] | Potency [8] | Potency [10] | outcome [11] | Potency [12] | outcome [13] | Potency [17]

CCC(=O)N[C@@H](C[C@H](C)C(Cl)(Cl)Cl)C(=O)N1C(=O)C=C(OC)[C@@H]1C[C@H](C)CCl
inactive: Potency [1] | outcome [2] | Potency [3] | Potency [18] | outcome [4] | Potency [5] | Potency [6] | Potency [7] | Potency [8] | Potency [9] | Potency [10] | outcome [11] | Potency [12] | outcome [13] | Potency [15] | Potency [16] | Potency [17]

COC(=O)C1=C[C@]23C[C@@H](C)CC[C@@H]2[C@@]2(C)CC[C@@H](C(C)C)[C@@](O)(O3)[C@@H]12
inactive: outcome [2] | Potency [19] | Potency [18] | Potency [5] | Potency [6] | Potency [7] | Potency [8] | Potency [9] | Potency [10] | outcome [11] | Potency [12] | outcome [13] | Potency [20] | Potency [14] | Potency [15] | Potency [16] | Potency [17]

CC(CCC[C@]1(C)C(=O)C=C[C@@]23C[C@]4(C)O[C@@H](C[C@@H]4[C@H]2O)C31)C(=O)O (stereo partly drawn)
inactive: Potency [1] | outcome [2] | Potency [3] | Potency [19] | Potency [18] | outcome [4] | Potency [5] | Potency [6] | Potency [7] | Potency [8] | Potency [9] | Potency [10] | outcome [11] | Potency [12] | outcome [13] | Potency [20] | Potency [14] | Potency [15] | Potency [16] | Potency [17]

Cc1cc(C)c(O)c(C(=O)CC2CC(=O)NC(=O)C2)c1
inactive: outcome [2] | Potency [3] | Potency [19] | Potency [18] | outcome [4] | Potency [6] | Potency [10] | outcome [11] | outcome [13] | Potency [20] | Potency [14] | Potency [17]
active: Potency [1] 3720 nM | Potency [5] 13.2 µM | Potency [7] 2640 nM | Potency [9] 4670 nM | Potency [15] 6.09 µM

COc1ccc([C@@H]2CC(=O)c3c(cc(O)c(C/C=C(\C)CCC=C(C)C)c3O)O2)cc1
inactive: activity change, negative = cytotoxicity [1] -14.6% [at 9.19 µM] | caspase activation [2] 3.45% [at 9.19 µM] | caspase activation [3] 0.682% [at 9.19 µM] | caspase activation [19] 1.72% [at 9.19 µM] | caspase activation [18] -1.9% [at 9.19 µM] | caspase activation [4] 1.23% [at 9.19 µM] | activity change, negative = cytotoxicity [5] -3.45% [at 9.19 µM] | activation [6] -1.01% [at 9.19 µM] | outcome [7] inactive [at 9.19 µM] | activity change, negative = cytotoxicity [8] -4.45% [at 9.17 µM] | activity change, negative = inhibition [9] -0.0168% [at 9.19 µM] | activity change, negative = cytotoxic [11] -2.49% [at 9.19 µM] | activation [12] 3.21% [at 15.3 µM] | activity change, negative = inhibition [13] -7.89% [at 11.5 µM] | activation [20] 21.1% [at 9.19 µM] | activity change, negative = inhibition [15] 35.7% [at 15.3 µM] | activity change, negative = cytotoxicity [16] -0.051% [at 18.4 µM] | activation (redox signal) [17] -16.9% [at 11.4 µM]
active: Potency [10] 3.05 µM | Potency [14] 3.84 µM
